# Experimental data as given in the supplement of paper PMC10849652.
# About 7,900 targets were measured; listed, in parts, are those with a hit and a random draw of the rest. About 0.6% of all pairs of compound and target were hits. Unmarked numbers belong to inactive results.
# Legend:
# Assay in all cases: log2 fold change, soluble protein after heating vs DMSO (PISA); higher = thermal stabilisation; K562 cells, 10 uM, 30 min; active = over 0.2 and 3.5 SD of the protein, either way, in both replicates (recomputed)
# bafetinib = compound: Cc1ccc(NC(=O)c2ccc(CN3CC[C@H](N(C)C)C3)c(C(F)(F)F)c2)cc1Nc1nccc(-c2cncnc2)n1 [bafetinib]
# How it was run: (§1)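 For each measurement, 10 μM compound was applied for 30 min to K562 cells at 2×10^6 cells/mL. Aliquots were heated for 3 min across 48°C-58°C, pooled, and extracted in PBS with 0.5% NP-40 at 4°C; the supernatant after 21,000xg for 90 min was soluble protein. This was quantified by TMTpro 16plex LC-MS/MS with channel sums equalised, and thermal stability was reported relative to control samples from duplicates, on a log2 fold-change scale.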
# [1] = compound: Cc1cccc(CC(=O)N2CCc3c2ccc(-c2cn(C)c4ncnc(N)c24)c3F)n1
# How it was run: as §1
# nilotinib = compound: Cc1cn(-c2cc(NC(=O)c3ccc(C)c(Nc4nccc(-c5cccnc5)n4)c3)cc(C(F)(F)F)c2)cn1 [nilotinib]
# How it was run: as §1
# [2] = compound: Cc1nc(Nc2n[nH]c3c2CN(C(=O)N[C@H](CN(C)C)c2ccccc2)C3(C)C)c2sccc2n1
# How it was run: as §1
# dasatinib = compound: Cc1nc(Nc2ncc(C(=O)Nc3c(C)cccc3Cl)s2)cc(N2CCN(CCO)CC2)n1 [dasatinib]
# How it was run: as §1
# [3] = compound: Cc1ncc(-c2ccnc(Nc3ccc(S(C)(=O)=O)cc3)n2)n1C(C)C
# How it was run: as §1
# [4] = compound: Cn1cc(-c2ccc3c(c2)CCN3C(=O)Cc2cccc(C(F)(F)F)c2)c2c(N)ncnc21
# How it was run: as §1
# [5] = compound: Cn1cc(-c2ccc3nnc(C(F)(F)c4ccc5ncccc5c4)n3n2)cn1
# How it was run: as §1
# tipifarnib = compound: Cn1cncc1[C@@](N)(c1ccc(Cl)cc1)c1ccc2c(c1)c(-c1cccc(Cl)c1)cc(=O)n2C [tipifarnib]
# How it was run: as §1
# mubritinib = compound: FC(F)(F)c1ccc(/C=C/c2nc(COc3ccc(CCCCn4ccnn4)cc3)co2)cc1 [mubritinib]
# How it was run: as §1
# [6] = compound: NC(=O)Nc1cc(-c2cccc(F)c2)sc1C(=O)N[C@H]1CCCNC1
# How it was run: as §1
# [7] = compound: NC(=O)c1cnc(N[C@@H]2CCCC[C@@H]2N)nc1Nc1cccc(-n2nccn2)c1
# How it was run: as §1
# [8] = compound: NC1(c2ccc(-c3nc4ccn5c(=O)[nH]nc5c4cc3-c3ccccc3)cc2)CCC1
# How it was run: as §1
# [9] = compound: NCC(=O)Nc1ccc(-n2nc(C(F)(F)F)cc2-c2ccc3c(ccc4ccccc43)c2)cc1
# How it was run: as §1
# entinostat = compound: Nc1ccccc1NC(=O)c1ccc(CNC(=O)OCc2cccnc2)cc1 [entinostat]
# How it was run: as §1
# vorinostat = compound: O=C(CCCCCCC(=O)Nc1ccccc1)NO [vorinostat]
# How it was run: as §1
# citarinostat = compound: O=C(CCCCCCNC(=O)c1cnc(N(c2ccccc2)c2ccccc2Cl)nc1)NO [citarinostat]
# How it was run: as §1
# silmitasertib = compound: O=C(O)c1ccc2c(c1)nc(Nc1cccc(Cl)c1)c1ccncc12 [silmitasertib]
# How it was run: as §1
# [10] = compound: O=C1NC(=O)C(c2cnc3ccccn23)=C1c1cn2c3c(cc(F)cc13)CN(C(=O)N1CCCCC1)CC2
# How it was run: as §1
# [11] = compound: c1cc(OCCN2CCCCC2)cc(-c2n[nH]c3ccc(-c4nnc[nH]4)cc23)c1
# How it was run: as §1
# UniProt P41440, sequence (P41440 whole entry, looked up): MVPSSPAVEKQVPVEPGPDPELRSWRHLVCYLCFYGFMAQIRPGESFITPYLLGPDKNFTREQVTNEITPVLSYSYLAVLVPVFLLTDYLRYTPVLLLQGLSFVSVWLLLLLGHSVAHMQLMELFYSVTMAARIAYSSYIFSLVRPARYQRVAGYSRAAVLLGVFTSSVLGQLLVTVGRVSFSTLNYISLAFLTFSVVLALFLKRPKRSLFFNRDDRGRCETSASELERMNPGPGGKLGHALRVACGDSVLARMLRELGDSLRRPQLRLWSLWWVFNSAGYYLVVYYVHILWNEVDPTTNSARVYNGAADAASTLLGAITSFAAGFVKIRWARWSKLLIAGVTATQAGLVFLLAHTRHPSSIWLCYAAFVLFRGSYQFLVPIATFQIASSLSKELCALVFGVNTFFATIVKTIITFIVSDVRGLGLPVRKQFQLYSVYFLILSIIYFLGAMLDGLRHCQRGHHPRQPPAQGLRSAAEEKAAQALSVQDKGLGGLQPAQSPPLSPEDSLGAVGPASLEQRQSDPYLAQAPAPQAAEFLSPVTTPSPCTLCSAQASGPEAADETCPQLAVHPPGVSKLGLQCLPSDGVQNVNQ
# UniProt O95486, sequence (O95486 whole entry, looked up): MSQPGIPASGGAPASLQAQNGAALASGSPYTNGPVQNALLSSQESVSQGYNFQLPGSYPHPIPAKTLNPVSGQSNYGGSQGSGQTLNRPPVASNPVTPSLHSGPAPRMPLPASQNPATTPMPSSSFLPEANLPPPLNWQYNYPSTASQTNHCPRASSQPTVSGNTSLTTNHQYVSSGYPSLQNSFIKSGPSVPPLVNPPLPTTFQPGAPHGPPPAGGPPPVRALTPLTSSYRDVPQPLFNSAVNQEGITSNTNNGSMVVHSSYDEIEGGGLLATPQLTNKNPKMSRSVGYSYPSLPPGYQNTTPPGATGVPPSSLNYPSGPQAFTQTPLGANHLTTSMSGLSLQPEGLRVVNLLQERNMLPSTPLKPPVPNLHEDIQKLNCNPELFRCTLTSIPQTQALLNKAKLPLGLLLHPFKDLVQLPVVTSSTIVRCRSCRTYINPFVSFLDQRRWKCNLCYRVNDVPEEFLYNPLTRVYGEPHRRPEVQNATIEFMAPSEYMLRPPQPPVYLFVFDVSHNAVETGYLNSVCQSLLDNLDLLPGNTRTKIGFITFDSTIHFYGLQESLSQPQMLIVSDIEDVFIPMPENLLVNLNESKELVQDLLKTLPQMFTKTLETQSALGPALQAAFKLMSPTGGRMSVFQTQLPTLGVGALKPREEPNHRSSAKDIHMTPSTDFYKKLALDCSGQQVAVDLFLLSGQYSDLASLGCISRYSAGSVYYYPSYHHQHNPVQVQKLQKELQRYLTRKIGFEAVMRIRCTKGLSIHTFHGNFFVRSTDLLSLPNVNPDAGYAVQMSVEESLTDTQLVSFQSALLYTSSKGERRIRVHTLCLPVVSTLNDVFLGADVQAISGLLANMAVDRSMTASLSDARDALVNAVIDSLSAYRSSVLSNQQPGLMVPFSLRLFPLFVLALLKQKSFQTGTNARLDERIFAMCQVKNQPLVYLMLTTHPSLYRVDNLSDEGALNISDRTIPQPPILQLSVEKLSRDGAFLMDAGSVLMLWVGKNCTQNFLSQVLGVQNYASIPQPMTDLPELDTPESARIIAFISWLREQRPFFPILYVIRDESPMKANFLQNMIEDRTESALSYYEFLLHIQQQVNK
# UniProt Q8TC12, sequence (Q8TC12 whole entry, looked up): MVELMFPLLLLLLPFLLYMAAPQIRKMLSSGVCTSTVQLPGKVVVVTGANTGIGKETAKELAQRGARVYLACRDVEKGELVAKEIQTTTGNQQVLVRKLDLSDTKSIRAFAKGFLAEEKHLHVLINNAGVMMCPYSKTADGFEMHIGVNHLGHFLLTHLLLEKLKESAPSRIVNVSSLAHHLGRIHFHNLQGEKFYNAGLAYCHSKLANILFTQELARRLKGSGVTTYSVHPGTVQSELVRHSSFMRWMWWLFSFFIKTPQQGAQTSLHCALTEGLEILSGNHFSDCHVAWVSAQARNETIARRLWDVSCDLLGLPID
# UniProt P63208, sequence (P63208 whole entry, looked up): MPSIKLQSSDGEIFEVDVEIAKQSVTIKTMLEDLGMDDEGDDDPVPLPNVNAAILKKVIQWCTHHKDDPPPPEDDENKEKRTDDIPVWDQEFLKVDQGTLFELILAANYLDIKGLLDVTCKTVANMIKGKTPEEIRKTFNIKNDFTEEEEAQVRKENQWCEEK
# UniProt Q9H082, sequence (Q9H082 whole entry, looked up): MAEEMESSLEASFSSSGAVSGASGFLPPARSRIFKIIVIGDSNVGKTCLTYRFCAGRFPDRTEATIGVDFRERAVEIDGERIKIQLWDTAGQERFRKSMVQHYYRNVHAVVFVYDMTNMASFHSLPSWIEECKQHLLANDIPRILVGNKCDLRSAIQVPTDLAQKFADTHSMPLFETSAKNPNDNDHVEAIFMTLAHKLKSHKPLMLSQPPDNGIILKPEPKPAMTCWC
# UniProt Q8IXJ6, sequence (Q8IXJ6 whole entry, looked up): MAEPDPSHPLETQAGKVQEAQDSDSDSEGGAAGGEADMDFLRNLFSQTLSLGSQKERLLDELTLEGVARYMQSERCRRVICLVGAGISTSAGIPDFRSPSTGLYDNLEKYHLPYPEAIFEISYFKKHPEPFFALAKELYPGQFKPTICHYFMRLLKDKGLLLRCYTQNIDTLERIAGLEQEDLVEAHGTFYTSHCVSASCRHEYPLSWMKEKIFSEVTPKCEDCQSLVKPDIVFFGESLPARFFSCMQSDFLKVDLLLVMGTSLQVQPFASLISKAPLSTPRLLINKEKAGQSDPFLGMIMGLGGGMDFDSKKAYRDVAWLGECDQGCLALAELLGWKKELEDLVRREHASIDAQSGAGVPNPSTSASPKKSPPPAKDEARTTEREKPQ
# UniProt Q8N122, sequence (Q8N122 whole entry, looked up): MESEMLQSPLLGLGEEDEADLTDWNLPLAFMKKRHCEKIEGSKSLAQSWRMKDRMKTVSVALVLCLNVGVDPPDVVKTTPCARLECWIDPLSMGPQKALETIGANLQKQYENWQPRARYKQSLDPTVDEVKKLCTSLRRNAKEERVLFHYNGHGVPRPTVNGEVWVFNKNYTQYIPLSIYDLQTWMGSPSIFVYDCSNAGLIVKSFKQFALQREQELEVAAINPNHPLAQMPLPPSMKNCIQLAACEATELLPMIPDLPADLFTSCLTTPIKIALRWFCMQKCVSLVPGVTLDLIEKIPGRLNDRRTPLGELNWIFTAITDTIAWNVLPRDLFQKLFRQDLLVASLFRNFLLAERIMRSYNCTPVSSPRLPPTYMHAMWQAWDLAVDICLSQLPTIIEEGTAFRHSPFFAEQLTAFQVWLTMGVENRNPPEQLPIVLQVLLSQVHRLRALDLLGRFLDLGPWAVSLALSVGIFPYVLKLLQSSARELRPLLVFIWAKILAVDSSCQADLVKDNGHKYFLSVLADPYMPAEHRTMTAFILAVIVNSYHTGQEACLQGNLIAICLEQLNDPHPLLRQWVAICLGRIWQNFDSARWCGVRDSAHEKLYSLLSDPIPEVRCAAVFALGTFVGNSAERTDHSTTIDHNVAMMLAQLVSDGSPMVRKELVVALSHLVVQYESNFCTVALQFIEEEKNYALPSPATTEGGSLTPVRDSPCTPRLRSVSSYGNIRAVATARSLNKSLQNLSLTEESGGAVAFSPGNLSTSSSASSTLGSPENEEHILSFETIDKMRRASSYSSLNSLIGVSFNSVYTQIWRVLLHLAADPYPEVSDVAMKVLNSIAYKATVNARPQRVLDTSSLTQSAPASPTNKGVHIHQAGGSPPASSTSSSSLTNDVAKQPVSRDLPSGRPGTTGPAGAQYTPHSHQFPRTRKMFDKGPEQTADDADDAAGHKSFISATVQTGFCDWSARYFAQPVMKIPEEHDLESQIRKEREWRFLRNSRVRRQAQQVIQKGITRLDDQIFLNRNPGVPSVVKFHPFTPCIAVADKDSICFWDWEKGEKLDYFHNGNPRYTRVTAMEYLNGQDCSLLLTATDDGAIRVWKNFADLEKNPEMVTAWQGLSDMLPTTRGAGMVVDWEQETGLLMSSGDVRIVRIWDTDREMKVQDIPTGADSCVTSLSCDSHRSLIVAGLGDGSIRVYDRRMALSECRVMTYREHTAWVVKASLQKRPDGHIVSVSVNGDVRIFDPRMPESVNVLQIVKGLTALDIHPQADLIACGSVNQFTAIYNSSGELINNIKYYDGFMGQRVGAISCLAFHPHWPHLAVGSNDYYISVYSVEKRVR
# UniProt P58004, sequence (P58004 whole entry, looked up): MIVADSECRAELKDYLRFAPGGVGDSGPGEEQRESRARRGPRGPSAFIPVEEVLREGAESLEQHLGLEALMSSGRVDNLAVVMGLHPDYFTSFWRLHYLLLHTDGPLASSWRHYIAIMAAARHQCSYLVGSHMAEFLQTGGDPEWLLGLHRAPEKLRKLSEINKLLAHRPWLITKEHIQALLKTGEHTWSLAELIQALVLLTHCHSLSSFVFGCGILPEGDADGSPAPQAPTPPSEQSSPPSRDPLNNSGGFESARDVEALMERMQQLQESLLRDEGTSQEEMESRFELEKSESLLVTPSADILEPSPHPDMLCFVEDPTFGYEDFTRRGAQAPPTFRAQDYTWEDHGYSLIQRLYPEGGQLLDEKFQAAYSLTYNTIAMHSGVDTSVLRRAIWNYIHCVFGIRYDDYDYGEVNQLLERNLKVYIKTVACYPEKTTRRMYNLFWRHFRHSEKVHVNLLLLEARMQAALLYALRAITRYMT
# UniProt P11233, sequence (P11233 whole entry, looked up): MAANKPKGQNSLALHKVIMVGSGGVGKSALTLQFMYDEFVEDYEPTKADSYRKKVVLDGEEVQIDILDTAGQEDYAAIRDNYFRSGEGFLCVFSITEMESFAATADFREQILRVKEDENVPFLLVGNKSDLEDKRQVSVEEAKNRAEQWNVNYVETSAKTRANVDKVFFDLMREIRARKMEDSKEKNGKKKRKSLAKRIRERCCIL
Target,log2 fold change (bafetinib),log2 fold change [1],log2 fold change (nilotinib),log2 fold change [2],log2 fold change (dasatinib),log2 fold change [3],log2 fold change [4],log2 fold change [5],log2 fold change (tipifarnib),log2 fold change (mubritinib),log2 fold change [6],log2 fold change [7],log2 fold change [8],log2 fold change [9],log2 fold change (entinostat),log2 fold change (vorinostat),log2 fold change (citarinostat),log2 fold change (silmitasertib),log2 fold change [10],log2 fold change [11]
RALA (UniProt P11233),-0.026,0.178,0.064,-0.012,0.027,-0.026,0.014,0.043,-0.06,0.015,-0.03,-0.019,0.057,0.004,-0.064,0.142,0.082,-0.021,0.028,-0.028
RDH11 (UniProt Q8TC12),-0.119,-0.048,0.099,-0.112,-0.079,-0.03,0.015,-0.022,0.059,-0.033,-0.118,0.061,-0.049,-0.165,0.055,0.05,0.092,0.061,-0.087,-0.041
RPTOR (UniProt Q8N122),-0.005,0.034,-0.085,-0.103,-0.103,-0.045,-0.107,0.009,-0.062,0.033,-0.026,-0.139,-0.243 (active),-0.021,0.009,0.007,0.056,0.085,-0.025,-0.008
"SART3, A0A499FI31",-0.057,0.039,-0.02,-0.189,-0.128,-0.261 (active),0.029,-0.001,0.008,0.024,-0.011,-0.105,-0.175,-0.054,0.055,0.1,0.098,0.114,-0.136,-0.02
RB1CC1 (UniProt Q8TDY2),-0.037,0.014,0.009,0.078,-0.103,-0.012,0.029,0.017,-0.069,0.026,0.009,0.124,0.126,-0.022,0.001,0.047,0.114,-0.08,-0.077,0.111
RABGAP1L isoform 3 (UniProt Q5R372),-0.045,0.024,-0.031,-0.001,-0.038,-0.037,-0.005,0.013,0.016,-0.001,-0.012,-0.012,-0.05,0.036,0.016,0.025,0.06,0.019,0.073,-0.011
RAB33B (UniProt Q9H082),-0.01,0.012,0.01,0.018,-0.058,0.022,0,0.151,0.024,-0.01,-0.032,0.014,0.037,-0.019,-0.035,-0.021,-0.016,-0.014,-0.048,-0.032
SLC19A1 (UniProt P41440),0.11,0.039,0.01,0.012,0.024,0.026,0.103,-0.026,0.051,0.074,0.1,0.157,0.036,0.007,-0.017,0.057,0.02,-0.013,0.207,-0.033
SIRT2 (UniProt Q8IXJ6),-0.041,-0.003,0.061,-0.006,-0.032,-0.051,0.104,-0.002,0.027,0.067,-0.048,0.023,-0.07,-0.066,-0.02,-0.039,-0.022,-0.035,-0.035,0.033
SEC24A (UniProt O95486),-0.018,0.041,-0.126,0.021,-0.121,-0.012,0.008,0.016,-0.005,0.017,-0.015,0,-0.108,-0.016,0.016,0.078,0,0.02,-0.092,-0.013
RBM12 (UniProt Q9NTZ6),0.026,0.046,-0.108,-0.227,-0.287,-0.09,0.048,0.015,-0.061,0.032,-0.044,-0.062,-0.219,-0.106,0.133,0.128,0.107,-0.026,-0.219,-0.002
RSL1D1 (UniProt O76021),0.288,-0.027,0.117,0.109,0.239,0.264,-0.427,-0.18,0.15,-0.244,-0.001,0.207,0.339,0.188,-0.133,-0.016,-0.105,0.329,0.409,-0.265
SKP1 (UniProt P63208),-0.003,0.289 (active),0.024,-0.011,0.007,0.012,0.047,-0.017,-0.06,-0.001,0.015,0.011,0.034,0.047,0.037,0.16,-0.003,0,0.008,0.01
SESN2 (UniProt P58004),-0.09,0.136,-0.02,-0.207,-0.034,-0.063,0.069,-0.069,-0.213,0.042,-0.069,-0.159,-0.129,-0.093,0.075,0.079,-0.081,0.108,-0.123,0.026
RPS9 (UniProt P46781),0.318,-0.001,0.003,0.206,0.106,-0.035,-0.176,-0.088,0.067,-0.09,0.07,0.127,0.202,0.073,-0.058,-0.007,-0.058,0.007,0.076,-0.152
